Results reported in PubChem BioAssay (Tox21).
Results filed as inconclusive are left out. Calls of active or inactive are those of the source. Unless noted, the call rests on the fitted dose curve; in most records, active means well fitted curve in the direction sought with a large enough effect in the repeat runs; inconclusive means weak or mixed curves; inactive means no such curve, though single readings can be large; an effect the other way counts as inactive or inconclusive.

How the values were obtained:
[1] = qHTS assay to identify aromatase inhibitors - cell viability counter screen (AID 743084);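 further: cells stimulated with testosterone during compound exposure; nearly all actives have a fitted effect of over 55% in size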
[2] = target: Aryl hydrocarbon receptor (Homo sapiens) (UniProt P35869); assay: qHTS assay to identify small molecule that activate the aryl hydrocarbon receptor (AhR) signaling pathway (AID 743085);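 further: HG2L7.5c1 human HepG2 liver cells with stably integrated DRE-driven firefly reporter; series mostly up to about 70 µM; nearly all actives have a fitted effect of over 15% in size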
Sequence of Aryl hydrocarbon receptor (Homo sapiens) (P35869 whole entry, looked up): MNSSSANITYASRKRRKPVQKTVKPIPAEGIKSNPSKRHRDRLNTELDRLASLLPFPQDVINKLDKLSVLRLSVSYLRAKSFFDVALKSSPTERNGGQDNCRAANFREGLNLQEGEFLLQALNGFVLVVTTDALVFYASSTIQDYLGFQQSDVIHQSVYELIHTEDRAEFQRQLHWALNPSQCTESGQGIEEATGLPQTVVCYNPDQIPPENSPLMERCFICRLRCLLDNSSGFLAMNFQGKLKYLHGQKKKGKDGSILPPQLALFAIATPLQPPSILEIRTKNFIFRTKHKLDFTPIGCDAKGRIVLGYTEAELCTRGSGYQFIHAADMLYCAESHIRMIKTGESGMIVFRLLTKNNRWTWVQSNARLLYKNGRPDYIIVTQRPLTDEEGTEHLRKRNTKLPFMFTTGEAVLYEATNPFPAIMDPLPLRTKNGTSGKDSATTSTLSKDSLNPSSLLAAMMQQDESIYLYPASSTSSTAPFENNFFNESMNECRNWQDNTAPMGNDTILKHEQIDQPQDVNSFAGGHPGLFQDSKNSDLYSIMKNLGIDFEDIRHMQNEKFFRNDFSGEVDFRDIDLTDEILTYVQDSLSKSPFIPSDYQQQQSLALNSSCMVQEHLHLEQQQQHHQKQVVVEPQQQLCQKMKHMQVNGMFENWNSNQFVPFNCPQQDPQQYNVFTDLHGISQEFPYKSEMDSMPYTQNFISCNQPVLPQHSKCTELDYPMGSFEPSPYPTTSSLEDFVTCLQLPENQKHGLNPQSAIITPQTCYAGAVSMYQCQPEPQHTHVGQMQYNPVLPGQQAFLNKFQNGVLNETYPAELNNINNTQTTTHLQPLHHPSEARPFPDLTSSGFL
Summary of the method: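 A multiplexed format paired cell viability (CellTiter-Fluor fluorescence) with AhR-dependent luciferase output (ONE-Glo luminescence) in the same wells of HepG2 DRE-luc cells after 24 h compound exposure at 37C.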

[3] = qHTS assay to identify small molecule that activate the aryl hydrocarbon receptor (AhR) signaling pathway - cell viability counter screen (AID 743086);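 further: HepG2 liver cells carrying the AhR DRE luciferase reporter; series mostly up to about 70 µM; nearly all actives have a fitted effect of over 45% in size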
Summary of the method: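 Cytotoxicity counter screen: CellTiter-Fluor signal (30 min, 37 C) in 4000 HepG2 cells/well carrying the DRE-luciferase reporter, following 24 h compound exposure at 37 C.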

[4] = target: Peroxisome proliferator-activated receptor gamma (Homo sapiens) (UniProt P37231); assay: qHTS assay to identify small molecule agonists of the peroxisome proliferator-activated receptor gamma (PPARg) signaling pathway (AID 743094; active means well fitted activation curve with a large enough effect in the signal ratio in the repeat runs, not every such curve was filed as active; the % refers to the signal ratio)
Sequence of Peroxisome proliferator-activated receptor gamma (Homo sapiens) (P37231 whole entry, looked up): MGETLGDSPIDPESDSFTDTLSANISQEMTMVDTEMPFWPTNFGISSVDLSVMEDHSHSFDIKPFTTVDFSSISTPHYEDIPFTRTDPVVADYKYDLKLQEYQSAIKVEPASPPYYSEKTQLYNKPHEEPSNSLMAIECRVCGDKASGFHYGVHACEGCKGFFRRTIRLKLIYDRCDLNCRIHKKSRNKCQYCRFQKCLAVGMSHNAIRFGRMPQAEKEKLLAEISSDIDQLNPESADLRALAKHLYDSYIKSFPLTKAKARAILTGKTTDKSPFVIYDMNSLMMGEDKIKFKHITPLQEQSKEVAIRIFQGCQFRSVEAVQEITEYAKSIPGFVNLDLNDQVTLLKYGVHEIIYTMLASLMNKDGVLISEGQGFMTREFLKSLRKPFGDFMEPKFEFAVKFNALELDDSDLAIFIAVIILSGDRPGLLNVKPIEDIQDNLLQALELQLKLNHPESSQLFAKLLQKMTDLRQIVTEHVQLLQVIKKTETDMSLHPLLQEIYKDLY
Summary of the method: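 Cells from the PPARg UAS-bla HEK293H line are plated and incubated 5 h at 37C. Compounds in DMSO are pinned in and left 17 h at 37C. LiveBLAzer B/G substrate is then added for 1 h at room temperature before fluorescence is measured.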

[5] = qHTS assay to identify small molecule antagonists of the peroxisome proliferator-activated receptor gamma (PPARg) signaling pathway - cell viability counter screen (AID 743194); conditions: Potency: co-treated with 50 nM rosiglitazone; further: nearly all actives have a fitted effect of over 55% in size
Summary of the method: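 Viability was measured as CellTiter-Glo luminescence in GeneBLAzer PPARg UAS-bla HEK293H cells. These cells had been exposed 17 h at 37 C to compounds together with rosiglitazone at 50 nM final, with the beta-lactamase readout taken in the same wells.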

[6] = qHTS assay for small molecule agonists of the antioxidant response element (ARE) signaling pathway (AID 743202; active means well fitted activation curve with a large enough effect in the signal ratio in the repeat runs, not every such curve was filed as active; the % refers to the signal ratio; further: potency means the concentration at half of the fitted maximal effect)
Summary of the method: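 Beta-lactamase reporter activity, read as fluorescence intensity, reflects ARE/Nrf2 pathway induction in HepG2 cells after 16 h compound exposure at 37 C; substrate loading was 2 h at room temperature.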

[7] = qHTS assay for small molecule agonists of the antioxidant response element (ARE) signaling pathway - cell viability counter screen (AID 743203; calls by dose curve; further: nearly all actives have a fitted effect of over 55% in size)
Summary of the method: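 Cytotoxicity was tested in parallel with the ARE reporter screen. ARE-bla HepG2 cells were exposed to compounds for 16 hrs, and viability was taken from CellTiter-Glo luminescence.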

[8] = qHTS assay for small molecule activators of the heat shock response signaling pathway - cell viability counter screen (AID 743209); further: nearly all actives have a fitted effect of over 50% in size
Summary of the method: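 Cytotoxicity counter screen run in parallel with the HSE beta-lactamase reporter, using the same wells. HeLa HSE-bla cells received compound for 5 h at 37 C; ATP-based CellTiter-Glo luminescence was measured after 30 min at room temperature.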

[9] = qHTS assay for small molecule activators of the heat shock response signaling pathway (AID 743210; active means well fitted activation curve with a large enough effect in the signal ratio in the repeat runs, with a control signal flat, not every such curve was filed as active; the % refers to the signal ratio;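 further: HeLa cells with beta-lactamase reporter driven by heat shock elements; series mostly up to about 63 µM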)
Summary of the method: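 Fluorescence from a cleaved B/G FRET substrate (2.5 h, room temp) reports HSE-driven beta-lactamase in HeLa cells treated 5 h at 37 C with DMSO-dissolved compounds.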

[10] = qHTS assay to identify small molecule agonists of the peroxisome proliferator-activated receptor delta (PPARd) signaling pathway - cell viability counter screen (AID 743211); further: nearly all actives have a fitted effect of over 55% in size
Summary of the method: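 Tox21 library compounds, delivered in DMSO, were incubated 17 h with PPARd-bla HEK293H cells; cytotoxicity was taken from CellTiter-Glo luminescence read 30 min after reagent addition.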

[11] = target: Peroxisome proliferator-activated receptor delta (Homo sapiens) (UniProt Q03181); assay: qHTS assay to identify small molecule agonists of the peroxisome proliferator-activated receptor delta (PPARd) signaling pathway (AID 743212; calls by dose curve)
Sequence of Peroxisome proliferator-activated receptor delta (Homo sapiens) (Q03181 whole entry, looked up): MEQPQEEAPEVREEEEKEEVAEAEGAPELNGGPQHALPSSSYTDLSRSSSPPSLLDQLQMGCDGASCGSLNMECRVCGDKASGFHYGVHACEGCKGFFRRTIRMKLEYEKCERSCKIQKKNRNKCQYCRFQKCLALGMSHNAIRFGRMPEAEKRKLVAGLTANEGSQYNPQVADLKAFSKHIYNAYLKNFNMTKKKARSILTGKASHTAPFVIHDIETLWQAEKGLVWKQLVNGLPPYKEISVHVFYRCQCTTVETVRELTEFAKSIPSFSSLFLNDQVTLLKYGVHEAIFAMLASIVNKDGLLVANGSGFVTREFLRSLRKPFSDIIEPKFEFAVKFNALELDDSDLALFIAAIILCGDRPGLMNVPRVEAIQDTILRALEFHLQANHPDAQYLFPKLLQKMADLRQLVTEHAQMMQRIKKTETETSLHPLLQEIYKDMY
Summary of the method: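 Steps: seed PPARd-bla HEK293H cells; incubate 5 h, 37 C, 5% CO2; add compounds in DMSO; incubate, 37 C; add LiveBLAzer B/G FRET substrate; hold 2 h at room temperature; measure fluorescence.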

[12] = qHTS assay to identify small molecule antagonists of the peroxisome proliferator-activated receptor delta (PPARd) signaling pathway - cell viability counter screen (AID 743213); further: nearly all actives have a fitted effect of over 50% in size
Summary of the method: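 In this counter screen, HEK293H cells carrying a UAS-beta-lactamase reporter are co-treated with test compounds and 300 nM L165041 (final) for 17 h at 37 C; cell viability is quantified by CellTiter-Glo luminescence.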

[13] = target: Peroxisome proliferator-activated receptor delta (Homo sapiens) (UniProt Q03181); assay: qHTS assay to identify small molecule antagonists of the peroxisome proliferator-activated receptor delta (PPARd) signaling pathway (AID 743215; active means well fitted inhibition curve with a large enough effect in the signal ratio in the repeat runs, not every such curve was filed as active; the % refers to the signal ratio;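 further: cells stimulated with agonist L165041 at 300 nM final during compound exposure; series mostly up to about 62 µM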)
Summary of the method: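 Cells: HEK293H with a UAS-driven beta-lactamase reporter responsive to PPARd. Compounds were co-added with L165041 (300 nM, final) and incubated 17 h at 37 C before a 2 h room-temperature FRET substrate step and fluorescence reading.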

[14] = target: Bile acid receptor (Homo sapiens) (UniProt Q96RI1); assay: qHTS assay to identify small molecule antagonists of the farnesoid-X-receptor (FXR) signaling pathway (AID 743217; active means well fitted inhibition curve with a large enough effect in the signal ratio in the repeat runs, not every such curve was filed as active; the % refers to the signal ratio)
Sequence of Bile acid receptor (Homo sapiens) (Q96RI1 whole entry, looked up): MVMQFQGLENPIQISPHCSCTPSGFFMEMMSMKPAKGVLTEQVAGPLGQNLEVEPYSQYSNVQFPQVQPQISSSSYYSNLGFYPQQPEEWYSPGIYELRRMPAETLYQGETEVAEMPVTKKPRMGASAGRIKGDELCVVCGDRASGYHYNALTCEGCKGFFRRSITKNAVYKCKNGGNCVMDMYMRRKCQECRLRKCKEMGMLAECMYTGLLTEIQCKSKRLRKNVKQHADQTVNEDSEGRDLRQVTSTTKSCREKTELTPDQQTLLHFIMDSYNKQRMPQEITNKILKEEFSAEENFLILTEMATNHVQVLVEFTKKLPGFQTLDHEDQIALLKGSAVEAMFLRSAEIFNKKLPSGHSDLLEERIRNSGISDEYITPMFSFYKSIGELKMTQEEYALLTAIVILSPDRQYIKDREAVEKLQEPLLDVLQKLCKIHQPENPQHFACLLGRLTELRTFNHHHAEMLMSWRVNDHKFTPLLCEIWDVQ
Summary of the method: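 Cells carrying a UAS-driven beta-lactamase reporter (GeneBLAzer FXR-UAS-bla HEK 293T) were plated and rested 5 h at 37 °C. Compounds in DMSO were added alongside chenodeoxycholic acid agonist at 50 uM final and left 16 h at 37 °C before FRET substrate readout.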

[15] = qHTS assay to identify small molecule agonists of the farnesoid-X-receptor (FXR) signaling pathway - cell viability counter screen (AID 743218); further: nearly all actives have a fitted effect of over 45% in size
Summary of the method: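 Cells were seeded, left 5 h at 37 C and 5% CO2, then dosed with compound in DMSO for 16 h. After the beta-lactamase FRET read, CellTiter-Glo was added and luminescence measured 30 min later.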

[16] = target: Bile acid receptor (Homo sapiens) (UniProt Q96RI1); assay: qHTS assay to identify small molecule agonists of the farnesoid-X-receptor (FXR) signaling pathway (AID 743220; active means well fitted activation curve with a large enough effect in the signal ratio in the repeat runs, not every such curve was filed as active; the % refers to the signal ratio)
Summary of the method: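 FXR-UAS-bla HEK 293T cells carrying a UAS-driven beta-lactamase reporter were plated for 5 h at 37C/5% CO2, then exposed to DMSO-dissolved Tox21 10K compounds for 16 h at 37C. A LiveBLAzer B/G FRET substrate was loaded for 2 h at room temperature before fluorescence reading.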

[17] = qHTS assay to identify small molecule antagonists of the farnesoid-X-receptor (FXR) signaling pathway - cell viability counter screen (AID 743221; active means well fitted cell-killing curve with a large enough effect in the repeat runs, not every such curve was filed as active; further: nearly all actives have a fitted effect of over 50% in size)
Summary of the method: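 Cytotoxicity is taken from ATP luminescence (CellTiter-Glo, 30 min, room temperature) in FXR-bla HEK 293T cells previously incubated 16 h at 37 C with compound and chenodeoxycholic acid at 50 uM final.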

[18] = target: Vitamin D3 receptor (Homo sapiens) (UniProt P11473); assay: qHTS assay to identify small molecule agonists of the vitamin D receptor (VDR) signaling pathway (AID 743222; calls by dose curve)
Sequence of Vitamin D3 receptor (Homo sapiens) (P11473 whole entry, looked up): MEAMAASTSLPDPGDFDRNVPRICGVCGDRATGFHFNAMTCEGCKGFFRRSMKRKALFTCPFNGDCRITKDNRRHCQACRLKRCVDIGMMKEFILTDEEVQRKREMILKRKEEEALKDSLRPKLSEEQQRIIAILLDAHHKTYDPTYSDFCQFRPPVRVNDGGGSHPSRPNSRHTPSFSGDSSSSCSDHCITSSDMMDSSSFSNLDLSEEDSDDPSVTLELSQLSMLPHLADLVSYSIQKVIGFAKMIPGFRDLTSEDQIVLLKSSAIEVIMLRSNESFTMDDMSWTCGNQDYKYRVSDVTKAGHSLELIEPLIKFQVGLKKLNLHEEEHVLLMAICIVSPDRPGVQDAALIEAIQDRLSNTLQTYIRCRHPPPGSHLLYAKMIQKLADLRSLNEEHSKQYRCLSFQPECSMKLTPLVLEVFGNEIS
Summary of the method: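 Cells carrying a VDR-driven beta-lactamase reporter are seeded at 2,000 per well and rested 4 h. Compounds in DMSO are added for 16 h at 37C, and FRET substrate fluorescence is measured after 2 h at room temperature.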

[19] = target: Vitamin D3 receptor (Homo sapiens) (UniProt P11473); assay: qHTS assay to identify small molecule antagonists of the vitamin D receptor (VDR) signaling pathway (AID 743223; active means well fitted inhibition curve with a large enough effect in the signal ratio in the repeat runs, not every such curve was filed as active; the % refers to the signal ratio)
Summary of the method: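 Quantitative HTS in VDR-bla reporter cells stimulated with 1alpha,25-dihydroxyvitamin D3, 3 nM final. Compound exposure 16 h, 37C, 5% CO2. Read-out: beta-lactamase FRET substrate fluorescence, 2 h RT.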

[20] = target: Peroxisome proliferator-activated receptor gamma (Homo sapiens) (UniProt P37231); assay: qHTS assay to identify small molecule antagonists of the peroxisome proliferator-activated receptor gamma (PPARg) signaling pathway (AID 743191; calls by dose curve; further: series mostly up to about 63 µM; nearly all actives have a fitted effect of over 30% in size)
Summary of the method: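 Beta-lactamase reporter under UAS control in HEK293H PPARg-bla cells; compound treatment 17 h at 37C. Read-out: fluorescence intensity after 1 h room-temperature incubation with LiveBLAzer B/G FRET substrate.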

Measured: Potency

COC(=O)c1ccccc1CS(=O)(=O)NC(=O)Nc1nc(OC)cc(OC)n1
inactive: [1] | [2] | [3] | [4] | [5] | [6] | [7] | [8] | [9] | [10] | [11] | [12] | [13] | [14] | [15] | [16] | [17] | [18] | [19]

CCCC[N+](=O)[O-]
inactive: [1] | [2] | [3] | [4] | [20] | [5] | [7] | [8] | [9] | [10] | [12] | [14] | [15] | [16] | [17] | [18] | [19]

CCN(CC)CCOC(=O)C(O)(c1ccccc1)c1ccccc1
inactive: [1] | [2] | [3] | [4] | [20] | [5] | [7] | [8] | [9] | [10] | [11] | [12] | [13] | [14] | [15] | [16] | [17]

O=C(O)C(Br)(Br)Br
active: [6] 5.44 µM
inactive: [1] | [2] | [3] | [4] | [5] | [7] | [8] | [9] | [10] | [11] | [12] | [15] | [18] | [19]
